The whole screen tested about 5,500 compounds, of which about 2,000 (36%) were called active. Roughly 18% stayed inconclusive and do not appear here. Rule as the data show it: active = normalized growth mostly below about 0.91 (no sharp cut-off); inconclusive = no clear call, values can overlap the other calls; inactive = mostly above about 0.92. Some of the results follow.
Test: chemical genetic growth profiling, strain panel (AID 1159580);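 also: tested at 20 µM; growth read once vehicle control cultures reached saturation at 30 °C; 1 = growth at the plate median or of vehicle wells; lower values mean less growth of the strain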
Conditions: growth OD

Measured: normalized growth

COc1ccc(CCNC(=O)c2ccccc2Cl)cc1OC
inactive: S. cerevisiae deletion strains, locus YAL013W, strain DEP1, stronger effect = lower value 0.993 | S. cerevisiae deletion strains, locus YBR229C, strain ROT2, stronger effect = lower value 0.987 | S. cerevisiae deletion strains, locus YDL101C, strain DUN1, stronger effect = lower value 1 | S. cerevisiae deletion strains, locus YDR150W, strain NUM1, stronger effect = lower value 0.991 | S. cerevisiae deletion strains, locus YEL061C, strain CIN8, stronger effect = lower value 0.968 | S. cerevisiae deletion strains, locus YGR078C, strain PAC10, stronger effect = lower value 1 | S. cerevisiae deletion strains, locus YGR229C, strain SMI1, stronger effect = lower value 0.988 | S. cerevisiae deletion strains, locus YHR030C, strain SLT2, stronger effect = lower value 1.01 | S. cerevisiae deletion strains, locus YHR087W, strain rtc3, stronger effect = lower value 0.97 | S. cerevisiae deletion strains, locus YJL187C, strain SWE1, stronger effect = lower value 0.984 | S. cerevisiae deletion strains, locus YJR043C, strain POL32, stronger effect = lower value 1 | S. cerevisiae deletion strains, locus YJR075W, strain HOC1, stronger effect = lower value 0.994 | S. cerevisiae deletion strains, locus YKL190W, strain CNB1, stronger effect = lower value 0.997 | S. cerevisiae deletion strains, locus YLR039C, strain RIC1, stronger effect = lower value 1.03 | S. cerevisiae deletion strains, locus YLR058C, strain SHM2 (second series), stronger effect = lower value 1 | S. cerevisiae deletion strains, locus YLR085C, strain ARP6, stronger effect = lower value 0.973 | S. cerevisiae deletion strains, locus YLR262C, strain YPT6, stronger effect = lower value 1.02 | S. cerevisiae deletion strains, locus YML094W, strain GIM5, stronger effect = lower value 0.993 | S. cerevisiae deletion strains, locus YMR219W, strain ESC1, stronger effect = lower value 0.981 | S. cerevisiae deletion strains, locus YMR263W, strain SAP30, stronger effect = lower value 0.993 | S. cerevisiae deletion strains, locus YNL128W, strain TEP1, stronger effect = lower value 0.983 | S. cerevisiae deletion strains, locus YNL153C, strain GIM3, stronger effect = lower value 0.988 | S. cerevisiae deletion strains, locus YNL298W, strain CLA4 (second series), stronger effect = lower value 1.01 | S. cerevisiae deletion strains, locus YNL322C, strain KRE1, stronger effect = lower value 1.01 | S. cerevisiae deletion strains, locus YNR030W, strain Alg12, stronger effect = lower value 1.03 | S. cerevisiae deletion strains, locus YPL055C, strain LGE1, stronger effect = lower value 0.976 | S. cerevisiae deletion strains, locus YPL241C, strain CIN2, stronger effect = lower value 1.02 | S. cerevisiae deletion strains, locus YPR135W, strain CTF4, stronger effect = lower value 1.06 | S. cerevisiae strains, strain wild type, stronger effect = lower value 1.01

From PubChem BioAssay AID1159580 (chemical genetic matrix, 2015)
